Reference: PubChem BioAssay (EPA / NIEHS)
Activity calls are given as the source filed them. Rule for the calls: active = hit-call score of the fitted dose curve at least 0.9, where 1 is the maximum; inactive = score below 0.9.

Columns and labels:
Settings in all cases: mRNA level, 48 h; actives raise or lower the signal
[1] = read-out: DNA damage-inducible transcript 3 (DDIT3), DDIT3 (gene 1649); assay: LTEA_HepaRG_DDIT3: Life Technologies and Expression Analysis (LTEA) Assay for DNA damage-inducible transcript 3 (DDIT3) using HepaRG (AID 2283488)
Procedure, shortened: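 HepaRG plated 48 h, switched to serum-free induction medium, dosed 48 h (100 uM top, half-log, 8 pts, 0.5% DMSO, n=2); RNA isolated; DDIT3 by qRT-PCR; bidirectional curve fit vs DMSO.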

[2] = read-out: Pro-epidermal growth factor (Homo sapiens) (UniProt P01133); assay: LTEA_HepaRG_EGF: Life Technologies and Expression Analysis (LTEA) Assay for Epidermal growth factor (EGF) using HepaRG (AID 2283489)
Procedure, shortened: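 EGF transcript measured by Fluidigm TaqMan qRT-PCR with three housekeeping genes for normalization, 48 h after dosing HepaRG cultures in duplicate (top 100 uM, half-log steps, 0.5% DMSO vehicle). Gain or loss relative to DMSO fitted.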

[3] = read-out: Early growth response protein 1 (EGR1) transcription factor, EGR1 (gene 1958); assay: LTEA_HepaRG_EGR1: Life Technologies and Expression Analysis (LTEA) Assay for Early growth response protein 1 (EGR1) transcription factor using HepaRG (AID 2283490)
Procedure, shortened: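 Differentiated human HepaRG cells in serum-free induction medium were exposed in duplicate for 48 h to eight concentrations (top 100 uM, half-log steps) in 0.5% DMSO. EGR1 mRNA was quantified by qRT-PCR, normalized to ACTB, GAPDH and POLR2A, and fitted bidirectionally versus DMSO.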

[4] = read-out: Ezrin (EZR), EZR (gene 7430); assay: LTEA_HepaRG_EZR: Life Technologies and Expression Analysis (LTEA) Assay for Ezrin (EZR) using HepaRG (AID 2283491)
Procedure, shortened: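 Read-out is EZR transcript level by qRT-PCR, normalized to three housekeeping genes and fitted bidirectionally against the DMSO control. Human HepaRG cells received test chemicals for 48 h at eight half-log concentrations up to 100 uM in 0.5% DMSO.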

[5] = read-out: Cytochrome P450 3A7 (Homo sapiens) (UniProt P24462); assay: LTEA_HepaRG_CYP3A7: Life Technologies and Expression Analysis (LTEA) Assay for CYP3A7 using HepaRG (AID 2283492)
Procedure, shortened: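 CYP3A7 transcript measured by qRT-PCR (ACTB, GAPDH, POLR2A normalization) after 48 h chemical exposure of HepaRG cells in duplicate. Eight half-log concentrations, maximum 100 uM, 0.5% DMSO vehicle; bidirectional curve fitting against DMSO baseline.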

CYP3A5 (gene 1577) = assay: LTEA_HepaRG_CYP3A5: Life Technologies and Expression Analysis (LTEA) Assay for CYP3A5 using HepaRG (AID 2283493)
Procedure, shortened: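 HepaRG plated 48 h, switched to serum-free induction medium, chemicals added 48 h (max 100 uM, half-log, 0.5% DMSO). RNA isolated; CYP3A5 by TaqMan qRT-PCR. Gain/loss vs DMSO.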

[6] = read-out: Fatty Acid-Binding Protein 1 (FABP1), FABP1 (gene 2168); assay: LTEA_HepaRG_FABP1: Life Technologies and Expression Analysis (LTEA) Assay for Fatty Acid-Binding Protein 1 (FABP1) using HepaRG (AID 2283494)
Procedure, shortened: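 Differentiated human HepaRG cells were exposed in duplicate for 48 h in serum-free induction medium to 8-point half-log concentration series topping at 100 uM in 0.5% DMSO. FABP1 mRNA measured by TaqMan qRT-PCR, normalized to ACTB/GAPDH/POLR2A; bidirectional fit versus DMSO.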

[7] = read-out: Cytochrome P450 4A22 (Homo sapiens) (UniProt Q5TCH4); assay: LTEA_HepaRG_CYP4A22: Life Technologies and Expression Analysis (LTEA) Assay for Cytochrome P450 4A22 (CYP4A22) using HepaRG (AID 2283495)
Procedure, shortened: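 Gene expression measured by qRT-PCR against three housekeeping genes (ACTB, GAPDH, POLR2A), with gain or loss fitted relative to 0.5% DMSO vehicle. HepaRG cultures received 48 h chemical treatment, top concentration 100 uM, half-log steps, duplicate wells.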

[8] = read-out: Cytochrome P450 7A1 (Homo sapiens) (UniProt P22680); assay: LTEA_HepaRG_CYP7A1: Life Technologies and Expression Analysis (LTEA) Assay for Cytochrome P450 7A1 (CYP7A1) using HepaRG (AID 2283496)
Procedure, shortened: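 HepaRG cells plated 48 h, then switched to serum-free induction medium and exposed in duplicate for 48 h to 8-point half-log series from 100 uM in 0.5% DMSO. CYP7A1 mRNA by qRT-PCR (TaqMan), normalized to ACTB/GAPDH/POLR2A; bidirectional fit versus DMSO.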

[9] = read-out: Glutathione S-Transferase (GSTA2), GSTA2 (gene 2939); assay: LTEA_HepaRG_GSTA2: Life Technologies and Expression Analysis (LTEA) Assay for Glutathione S-Transferase (GSTA2) using HepaRG (AID 2283497)
Procedure, shortened: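 Human HepaRG cells, plated 48 h, then exposed in serum-free induction medium for 48 h to eight half-log concentrations up to 100 uM in 0.5% DMSO, duplicate. GSTA2 mRNA by qRT-PCR, normalized to ACTB/GAPDH/POLR2A; bidirectional fit versus DMSO.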

[10] = read-out: Glutamate-cysteine ligase catalytic (GCLC), GCLC (gene 2729); assay: LTEA_HepaRG_GCLC: Life Technologies and Expression Analysis (LTEA) Assay for Glutamate-cysteine ligase catalytic (GCLC) using HepaRG (AID 2283498)
Procedure, shortened: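 Differentiated human HepaRG cells, plated 48 h then switched to serum-free induction medium, were exposed in duplicate for 48 h to 8 half-log concentrations topping at 100 uM in 0.5% DMSO. GCLC mRNA was quantified by qRT-PCR against ACTB, GAPDH and POLR2A.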

[11] = read-out: growth arrest and DNA damage 45 (GADD45G), GADD45G (gene 10912); assay: LTEA_HepaRG_GADD45G: Life Technologies and Expression Analysis (LTEA) Assay for growth arrest and DNA damage 45 (GADD45G) using HepaRG (AID 2283499)
Procedure, shortened: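 GADD45G transcript level by qRT-PCR (housekeeping-normalized: ACTB, GAPDH, POLR2A) after 48 h chemical treatment of a single HepaRG lot in serum-free induction medium; eight-point half-log series up to 100 uM in 0.5% DMSO, duplicates, up- or down-regulation scored.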

[12] = read-out: Glutamate-cysteine ligase regulatory (GCLM), GCLM (gene 2730); assay: LTEA_HepaRG_GCLM: Life Technologies and Expression Analysis (LTEA) Assay for Glutamate-cysteine ligase regulatory (GCLM) using HepaRG (AID 2283500)
Procedure, shortened: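 Cells were plated, cultured 48 h, switched to serum-free induction medium, then dosed in duplicate for 48 h at eight half-log concentrations up to 100 uM. RNA was then profiled by qRT-PCR; gain or loss versus DMSO was fitted.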

[13] = read-out: Glutathione S-transferase M3 (GSTM3), GSTM3 (gene 2947); assay: LTEA_HepaRG_GSTM3: Life Technologies and Expression Analysis (LTEA) Assay for Glutathione S-transferase M3 (GSTM3) using HepaRG (AID 2283501)
Procedure, shortened: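 GSTM3 transcript levels came from Fluidigm TaqMan qRT-PCR normalized to three housekeeping genes, fitted in both directions against DMSO. HepaRG cultures received chemicals for 48 h in serum-free induction medium (0.5% DMSO), 8 half-log concentrations up to 100 uM, duplicate.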

[14] = read-out: Heat shock 70 kDa protein 1 (HSPA1A), gene 3303; assay: LTEA_HepaRG_HSPA1A: Life Technologies and Expression Analysis (LTEA) Assay for Heat shock 70 kDa protein 1 (HSPA1A) using HepaRG (AID 2283502)
Procedure, shortened: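 Readout is HSPA1A transcript level by microfluidic qRT-PCR, normalized to three housekeeping genes and analysed for gain or loss of signal relative to 0.5% DMSO. Human HepaRG cultures received test chemicals for 48 h at up to 100 uM.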

[15] = read-out: Hypoxia-inducible factor 1-alpha (Homo sapiens) (UniProt Q16665); assay: LTEA_HepaRG_HIF1A: Life Technologies and Expression Analysis (LTEA) Assay for Hypoxia-inducible factor 1 (HIF1A) Trancription factor using HepaRG (AID 2283503)
Procedure, shortened: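 Differentiated HepaRG cells in serum-free induction medium exposed 48 h, in duplicate, to 8-point half-log series from 100 uM in 0.5% DMSO. HIF1A mRNA measured by TaqMan qRT-PCR, normalized to ACTB/GAPDH/POLR2A, fitted bidirectionally versus DMSO.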

[16] = read-out: 3-Hydroxy-3-Methylglutaryl-CoA Synthase 2 (HMGCS2), HMGCS2 (gene 3158); assay: LTEA_HepaRG_HMGCS2: Life Technologies and Expression Analysis (LTEA) Assay for 3-Hydroxy-3-Methylglutaryl-CoA Synthase 2 (HMGCS2) using HepaRG (AID 2283504)
Procedure, shortened: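 Readout is HMGCS2 transcript by qRT-PCR, housekeeping-normalised (ACTB/GAPDH/POLR2A) and fitted bidirectionally against 0.5% DMSO. Differentiated HepaRG cells received chemicals 48 h, duplicate wells, eight half-log concentrations topping at 100 uM.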

HGF (gene 3082) = assay: LTEA_HepaRG_HGF: Life Technologies and Expression Analysis (LTEA) Assay for Hepatocyte Growth Facto (HGF) using HepaRG (AID 2283505)
Procedure, shortened: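 HGF transcript was quantified by TaqMan qRT-PCR against three housekeeping genes after 48 h treatment of HepaRG cells. Exposure ran in duplicate over eight half-log steps topping at 100 uM in 0.5% DMSO vehicle.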

[17] = read-out: Insulin Like Growth Factor 1 (IGF1), IGF1 (gene 3479); assay: LTEA_HepaRG_IGF1: Life Technologies and Expression Analysis (LTEA) Assay for Insulin Like Growth Factor 1 (IGF1) using HepaRG (AID 2283506)
Procedure, shortened: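 HepaRG, plated 48 h, then switched to serum-free induction media; test chemical 8-pt half-log from 100 uM (0.5% DMSO), duplicate, 48 h. Lysis in RLT, TaqMan qRT-PCR, norm. ACTB/GAPDH/POLR2A. Bidirectional fit vs DMSO.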

[18] = read-out: Intercellular Adhesion Molecule 1 (ICAM1), ICAM1 (gene 3383); assay: LTEA_HepaRG_ICAM1: Life Technologies and Expression Analysis (LTEA) Assay for Intercellular Adhesion Molecule 1 (ICAM1) using HepaRG (AID 2283507)
Procedure, shortened: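 ICAM1 transcript levels measured by qRT-PCR, normalized to three housekeeping genes (ACTB, GAPDH, POLR2A), after 48 h chemical exposure of HepaRG cells. Duplicate eight-point half-log series from 100 uM in 0.5% DMSO; gain or loss fitted against vehicle.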

Measured: outcome

Sequence of Hypoxia-inducible factor 1-alpha (Homo sapiens) (Q16665 whole entry, looked up): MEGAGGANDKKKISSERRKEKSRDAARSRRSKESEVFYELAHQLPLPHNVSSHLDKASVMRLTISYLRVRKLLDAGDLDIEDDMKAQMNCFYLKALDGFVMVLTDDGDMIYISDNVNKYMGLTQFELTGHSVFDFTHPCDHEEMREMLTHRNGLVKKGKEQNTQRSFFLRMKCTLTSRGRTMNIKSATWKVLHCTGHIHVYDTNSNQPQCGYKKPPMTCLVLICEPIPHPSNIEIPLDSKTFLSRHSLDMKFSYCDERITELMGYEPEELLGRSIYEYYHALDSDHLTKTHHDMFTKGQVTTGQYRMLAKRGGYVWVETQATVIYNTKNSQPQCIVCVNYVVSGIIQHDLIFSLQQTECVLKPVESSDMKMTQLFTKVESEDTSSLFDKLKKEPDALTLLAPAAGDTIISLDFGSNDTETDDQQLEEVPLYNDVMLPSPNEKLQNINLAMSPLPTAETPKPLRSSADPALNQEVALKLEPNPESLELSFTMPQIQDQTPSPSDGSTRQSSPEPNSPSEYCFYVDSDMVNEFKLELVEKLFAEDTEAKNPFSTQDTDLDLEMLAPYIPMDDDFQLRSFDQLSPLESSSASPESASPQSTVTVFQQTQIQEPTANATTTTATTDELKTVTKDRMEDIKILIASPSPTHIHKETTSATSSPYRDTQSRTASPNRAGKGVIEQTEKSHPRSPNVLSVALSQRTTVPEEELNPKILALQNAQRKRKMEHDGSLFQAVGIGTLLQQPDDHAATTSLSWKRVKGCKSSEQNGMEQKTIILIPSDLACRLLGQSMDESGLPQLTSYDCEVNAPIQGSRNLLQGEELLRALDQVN
Sequence of Cytochrome P450 3A7 (Homo sapiens) (P24462 whole entry, looked up): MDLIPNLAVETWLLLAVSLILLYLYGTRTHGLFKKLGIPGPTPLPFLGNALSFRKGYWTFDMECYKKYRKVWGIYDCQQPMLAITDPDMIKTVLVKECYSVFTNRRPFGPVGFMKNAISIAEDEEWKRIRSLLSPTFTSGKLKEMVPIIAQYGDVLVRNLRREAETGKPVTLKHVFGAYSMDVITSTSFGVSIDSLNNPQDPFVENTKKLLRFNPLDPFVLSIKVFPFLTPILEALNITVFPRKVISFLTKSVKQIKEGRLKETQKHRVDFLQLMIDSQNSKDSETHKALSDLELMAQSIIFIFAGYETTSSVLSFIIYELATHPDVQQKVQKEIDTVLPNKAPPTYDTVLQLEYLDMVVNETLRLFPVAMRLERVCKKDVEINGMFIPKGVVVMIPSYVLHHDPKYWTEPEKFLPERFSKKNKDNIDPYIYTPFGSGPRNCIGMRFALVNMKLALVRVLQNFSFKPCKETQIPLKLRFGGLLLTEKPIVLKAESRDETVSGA

C1CNCCN1
inactive: all assays above

Cc1ccc([N+](=O)[O-])cc1N
inactive: all assays above

Nc1ccc(C(=O)O)cc1
inactive: all assays above
